Results from PubChem BioAssay AID686978 (National Center for Advancing Translational Sciences (NCATS), 2013).
The whole screen tested about 420,000 compounds, of which about 64,000 (15%) were called active. Roughly 27% stayed inconclusive and do not appear here. The list is a sample of the results. Unmarked numbers belong to inactive results. Calls follow the shape of the dose curve; as a rule, active = well fitted inhibition curve with a large enough effect; inconclusive = small, poorly fitted or top-dose-only effect; inactive = flat fitted curve, though single readings scatter. Square brackets hold non-standard residues; d marks the D form. Peptide text beside a SMILES is read from it. * marks the point of attachment. ξ: configuration not given here. Cbz = O=C(OCc1ccccc1)*; ξL = CC(C)CC(N)C(=O)O; ξP = O=C(O)C1CCCN1

experiment: qHTS for Inhibitors of human tyrosyl-DNA phosphodiesterase 1 (TDP1): qHTS in cells in absence of CPT; details: DT40 Tdp1-/- hTDP1 cells, no CPT, ATP luminescence, 48 h; activity change, negative = growth inhibition: at 46.2 µM (top of the series); also: nearly all actives have a fitted effect of over 55% in size
In short: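 No-CPT arm: Tdp1-/-;hTDP1 DT40 cells (400/well) plus compounds, incubated ≥48 hr at 37 °C. Readout CellTiter-Glo luminescence.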
% is scaled to controls: 0 for no effect and ±100 for the full control effect; potency is read from the fitted curve at half-maximal effect.

| SMILES | activity change, negative = growth inhibition [%] | Potency |
| --- | --- | --- |
| N#Cc1c(-c2ccccc2)c(-c2ccccc2)n[nH]c1=O | – | inactive |
| OC[C@@H]1CN(Cc2ccc(-c3ccccc3)cc2)C[C@H](n2cnc3c(NC4CCCC4)ncnc32)O1 | – | 1.3 µM (active) |
| Cc1noc(C)c1CSCC(=O)Nc1ccc(Br)cc1Cl | – | 10.3 µM (active) |
| CC(C)OCCCn1c(SCC(=O)c2ccccc2)nc2c(sc3ccccc32)c1=O | 7.97 | – |
| CC(CCc1ccc(O)cc1)NCc1ccc(Cl)cc1Cl (stereo not given) | – | 18.4 µM (active) |
| Nc1nc2c(ncn2[C@@H]2O[C@H](CNS(=O)(=O)N3CCc4ccccc4C3)[C@@H](O)[C@H]2O)c(=O)[nH]1 | 11.3 | – |
| COc1ccc(-c2ccc(Nc3ccc(S(=O)(=O)N4CCCC4)cc3)nn2)cc1OC | – | 18.4 µM (active) |
| CCOc1ccccc1NC(=S)N1CCN(c2cccc(C)c2C)CC1 | – | 8.2 µM (active) |
| CC(C)(C)c1csc(NC2=NS(=O)(=O)c3ccccc32)n1 | -10.8 | – |
| CCOC(=O)C1CCN(C(c2ccc(F)cc2)c2sc3nc(-c4ccco4)nn3c2O)CC1 (stereo not given) | -15.8 | – |
| Cc1noc(C)c1-c1ccc(C(=O)NCc2ccncc2)c2occc12 | – | 8.2 µM (active) |
| c1ccc(-c2cn3c(n2)CCc2ccc4cccnc4c2-3)cc1 | – | 16.4 µM (active) |
| CCC(=O)Nc1cccc(NC(=O)CSc2nnc(-c3ccc(NS(C)(=O)=O)cc3)n2C)c1 | -6.48 | – |
| O=C(CN1CCN(CC(=O)Nc2ccc3c(c2)OCO3)CC1)Nc1ccc(F)cc1 | -22.2 | – |
| Cc1nccn1CCC1CCCCN1C(=O)CCc1nnc(-c2ccsc2)o1 (stereo not given) | -12.9 | – |
| Cc1ccc(C)c(CN2C(=O)c3ccccc3S(=O)c3ccc(C(=O)N4CCOCC4)cc32)c1 (stereo not given) | -28.2 | – |
| CC(NC(=O)c1cc(=O)[nH]c2ccccc12)c1ccc(F)cc1F (stereo not given) | -17.3 | – |
| CCOc1ccc(CN2CCCN(C)CC2)cc1 | -0.758 | – |
| O=C(Nc1nnc(Cc2ccc(Cl)cc2)s1)c1ccncc1 | -9.95 | – |
| CCCn1c(C(O)c2cc(OC)ccc2OC)nc2ccccc21 (stereo not given) | -14.8 | – |
| Cn1c(=O)n(C)c(=O)n(CC(=O)N2CCCCC2)c1=O | -9.66 | – |
| CCc1c(C)c2ccc(OC3CCCCC3=O)cc2oc1=O (stereo not given) | 10.1 | – |
| CN(c1ccccc1)S(=O)(=O)c1ccc(Cl)c(C(=O)NCCc2c[nH]c3ccccc23)c1 | – | 8.2 µM (active) |
| Cc1ccc(Cl)cc1N1CCN(S(=O)(=O)c2cc3[nH]c(=O)c(=O)[nH]c3cc2C)CC1 | -0.246 | – |
| C/C=C/C=C/C(=O)OCC(=O)Nc1ccc(Cl)cc1 | -27.7 | – |

| SMILES | activity change, negative = growth inhibition [%] | Potency |
| --- | --- | --- |
| Cc1cccc(C)c1NC(=O)CNC(=O)C1CCCC1 | -2.99 | – |
| CCOC(=O)N1CCN(C(=O)c2cc3c(-c4ccc(Cl)cc4)nn(C)c3s2)CC1 | – | 11.6 µM (active) |
| CC(CC(=O)N1CCN(S(=O)(=O)c2ccccc2)CC1)n1cncn1 (stereo not given) | -11.7 | – |
| COC(=O)c1ccccc1Sc1c(/C=N/OCc2ccc(Cl)cc2)c(C(F)(F)F)nn1C | – | 20.6 µM (active) |
| O=S(=O)(NCCCN1CCOCC1)c1ccc(F)c(Cl)c1 | 17.3 | – |
| CCOC(=O)c1c(S(=O)(=O)NCC(=O)Nc2ccc(C)cc2)c(C)n(C)c1C | 8.47 | – |
| CCOc1ccc(/C=N/NC(N)=S)cc1 | – | 16.4 µM (active) |
| CCOc1ccc(Br)cc1S(=O)(=O)Nc1cccc(S(=O)(=O)N(CC)CC)c1 | 2.37 | – |
| O=C(Nc1ccccc1Cl)NC1(C(=O)N2CCOCC2)CCCCC1 | -7.24 | – |
| Cc1ccc(Cl)c(OCC(=O)N2CCc3ccccc3C2)c1 | -4.58 | – |
| C=CCn1c(C)cc(C(=O)CN2C(=O)c3ccccc3C2=O)c1C | -25.9 | – |
| COc1ccc(/C(C)=N/NC(=O)c2ccc3nc[nH]c3c2)cc1 | 1.6 | – |
| O=C(Nc1cccc(Cl)c1)c1cc(S(=O)(=O)N2CCCCC2)c[nH]1 | 3.97 | – |
| O=C(CN1CCN(c2ccccn2)CC1)NCc1cccs1 | -6.39 | – |
| CC(C)CC(NC(=O)C1CCCN1C(=O)[C@@H](C)NC(=O)OCc1ccccc1)C(=O)NCC(N)=O (stereo not given in full) (Cbz-[dA][ξP][ξL]G-NH2) | 6.22 | – |
| CCCc1cc(=O)oc2c(C)c(OC(C)C(=O)NCC(O)c3ccccc3)ccc12 (stereo not given) | -23.7 | – |
| COc1cc(C(=O)NCc2ccncc2)cc(Br)c1OCc1ccccc1 | – | 23.1 µM (active) |
| Cc1ccccc1NC(=O)CCNS(=O)(=O)c1ccc2[nH]c(=O)oc2c1 | -1.56 | – |
| CCCc1c(C(=O)O)cnn1-c1ccc(Cl)cc1 | -21.2 | – |
| O=C(c1cccs1)C1C(c2ccc(Br)cc2)NC(=S)NC1(O)C(F)(F)F (stereo not given) | -27.6 | – |
| Clc1ccc(-n2nnnc2-c2cnc(-c3ccccn3)nc2-c2cccs2)cc1 | – | 5.17 µM (active) |
| O=C(O)C(F)(F)C(NCc1ccccc1)c1ccccc1 (stereo not given) | -5.89 | – |
| CC(=O)NS(=O)(=O)c1ccc(N/C(N)=N/c2nc(C)cc(C)n2)cc1 | 4.16 | – |
| O=C(Cc1ccsc1)N1CCN(S(=O)(=O)c2cc(C(F)(F)F)cc(C(F)(F)F)c2)CC1 | -13.1 | – |
| CN1CCN(C(=O)N2c3ccccc3CCc3ccccc32)CC1 | -30 | – |

| SMILES | activity change, negative = growth inhibition [%] | Potency |
| --- | --- | --- |
| COc1ccc(CC(=O)NCc2nnc(SCC(=O)Nc3nccs3)n2C)cc1 | 14.7 | – |
| CN1CCN(c2ccc(S(=O)(=O)Nc3ccccc3)cc2[N+](=O)[O-])CC1 | – | 9.2 µM (active) |
| CCCCc1nc2c(=O)[nH]c3ccccc3c2o1 | -13.7 | – |
| Cn1c(SCC(=O)OC2CCCCC2)nnc1-c1ccc(S(=O)(=O)N2CCCC2)cc1 | -9.11 | – |
| COc1ccc(/C=C/C(=O)OCC(=O)N2CCN(S(=O)(=O)c3ccc(C)cc3C)CC2)cc1OC | – | 20.6 µM (active) |
| CCOC(=O)CNc1nc(Cl)nc(Nc2ccc(OC)cc2OC)n1 | -24.2 | – |
| CCC(=O)N1CCCC1(C)C(=O)Nc1ccc2c(c1)CCN2C(C)=O (stereo not given) | -2.32 | – |
| Cc1cccc(NC(=O)c2cccc(C(F)(F)F)c2)c1 | -24 | – |
| C/C(=N\NC(N)=S)c1ccncc1 | 10.4 | – |
| O=C(NCCN1CCCC(O)C1)c1cc(COc2c(F)cccc2F)on1 (stereo not given) | 26.9 | – |
| OCC[C@H]1C[C@@H](O)[C@H](O)[C@@]2(OCCc3ccccc32)O1 | -12.8 | – |
| COc1ccc([N+](=O)[O-])cc1NC(=O)CC1SC(=Nc2cccc(C)c2C)N(/N=C(\C)c2ccc(C)cc2)C1=O (stereo not given) | -1.02 | – |
| CCC(C)C(=O)Nc1ccccc1N1CCN(c2ccc(F)cc2)CC1 (stereo not given) | – | 20.6 µM (active) |
| CC(OC(=O)CCc1nc(=O)c2ccccc2n1C)C(=O)NCc1ccc2c(c1)OCO2 (stereo not given) | -8.86 | – |
| Clc1ccc(C(Cn2ccnc2)OCc2ccsc2Cl)c(Cl)c1 (stereo not given) | – | 16.8 µM (active) |
| CN1CCN(C2(CNC(=O)COc3ccc(C(C)(C)C)cc3)CCCCC2)CC1 | – | 18.4 µM (active) |
| O=[N+]([O-])c1ccc2c(c1)C(O)n1nc(-c3ccccc3)nc1S2 (stereo not given) | -9.02 | – |
| CC1(C)CC(=O)C(C=NCc2cccnc2)=C(O)C1 | -7.35 | – |
| CCCc1nn2c(=O)cc(COC(=O)c3ccc(NC(=O)C(C)Oc4ccccc4)cc3)nc2s1 (stereo not given) | -11.2 | – |
| CC1(C)CC(=O)c2sc(N)nc2C1 | 3.79 | – |
| C=C(Br)Cn1c(CCCC)nc2ccccc21 | – | 11.6 µM (active) |
| COc1cccc(C(=O)c2cc3ccc(O)cc3oc2=O)c1 | -21.7 | – |
| Cc1onc(C(=O)NN)c1C(=O)N1CCN(C(c2ccccc2)c2ccccc2)CC1 | -18.3 | – |
| Cc1cc(C)cc(NS(=O)(=O)c2ccc3[nH]cc(C(=O)N4CCCCC4)c(=O)c3c2)c1 | -20 | – |
| CCC(CC)C(=O)Nc1cc(C(=O)OC)cc(C(=O)OC)c1 | -12.8 | – |

| SMILES | activity change, negative = growth inhibition [%] | Potency |
| --- | --- | --- |
| COc1ccccc1C(=O)NNC(=O)CCN1C(=O)/C(=C\c2ccccc2)SC1=S | -25.6 | – |
| CC(C)NC(=O)NC(=O)CSc1nnc(-c2ccccc2F)n1N | 14.1 | – |
| CCc1ccc(-n2nnc(-c3nc(-c4ccccc4)no3)c2C)cc1 | 3.01 | – |
| Cc1noc(COc2ccccc2OCC(O)CNC(C)(C)C)n1 (stereo not given) | -16.8 | – |
| Cc1ccccc1-c1nnc(SCC(=O)NCc2ccc3c(c2)OCO3)n1C | -2.12 | – |
| COc1ccc(CN2CC(C(=O)NC3CCCCC3)CC2=O)cc1 (stereo not given) | 14.2 | – |
| COc1ccc(C(C(=O)NCc2ccccc2)N(Cc2cccs2)C(=O)c2cnccn2)cc1 (stereo not given) | – | 16.4 µM (active) |
| CCNC(=O)N1CCN(S(=O)(=O)c2ccc3c(c2)OCCCO3)CC1 | -11.4 | – |
| CN(C(=O)COC(=O)c1nc(Cl)ccc1Cl)C1CCS(=O)(=O)C1 (stereo not given) | 8.66 | – |
| CSc1ccccc1NC(=O)CN(C)CC(=O)Nc1cccc(Br)c1 | – | 23.1 µM (active) |
| CCOC(=O)N(Cc1ccccc1)C1CC1 | 3.18 | – |
| COc1cc2ccccc2cc1C(=O)Nc1nc(C)c(C(C)=O)s1 | -13.2 | – |
| COc1ccc(NC(=O)CSc2nnc(Cc3ccccc3)c(=O)n2N)cc1 | -10.7 | – |
| C=C(C)C1CC=C(CO)CC1 (stereo not given) | 5.86 | – |
| Cc1nc(C)c2c(c1C(F)(F)F)-c1ccccc1C2(F)F | -11.9 | – |
| COC(=O)CSc1nc(C2CC2)nc2ccccc12 | -3.67 | – |
| O=Cc1cn(CCOc2ccc(F)cc2)c2ccccc12 | – | 11.6 µM (active) |
| Cc1cccc2c(=O)n3c(nc12)CCCCC3 | -12.9 | – |
| CC1(c2ccc(Cl)cc2Cl)NC(=O)N(CC(=O)Nc2cccnc2Cl)C1=O (stereo not given) | -11 | – |
| Cc1ccc(-n2nc3c(c2NC(=O)c2ccc4c(c2)OCO4)CSC3)c(C)c1 | -6.86 | – |
| O=C(O)CC(CC(=O)N1CCOCC1)c1ccccc1 (stereo not given) | -6.6 | – |
| C[C@@H]1CN([C@@H](C)CO)C(=O)CCCn2nncc2CO[C@H]1CN(C)C(=O)Nc1ccc(C(F)(F)F)cc1 | -17.4 | – |
| Cc1ccc(CNC(=O)Nc2nnc([C@H]3C[C@H](O)[C@@H](CO)O3)s2)cc1 | 17.4 | – |
| CCOC(=O)N1CCN(C(=O)Cc2ccc(-n3c(=S)[nH]c4ccccc4c3=O)cc2)CC1 | -15.2 | – |
| NS(=O)(=O)c1ccc(CCNC(=S)Nc2ccc(S(N)(=O)=O)cc2)cc1 | – | inactive |
